Bioassay records (PubChem)
This is a sample that favours compounds with a hit; in the whole collection about 9.3% have one here.
Vaccinia Venus: qHTS for Stage-Specific Inhibitors of Vaccinia Orthopoxvirus: Venus Reporter Primary qHTS | Vaccinia virus Venus reporter expression, fluorescence | 330,000 tested, 0.46% active | Potency, µM (titrated, usually from 36.5 µM), for the others: at the top dose activity change, negative = inhibition, hits mostly inhibitors; calls by dose curve; tested in A549 cells; further: potency means the concentration at half of the fitted maximal effect; nearly all actives have a fitted effect of over 30% in size
FMDV inh: High Throughput Screening for Foot and Mouth Disease Virus Antivirals. Potency, µM (series often up to 57.9 µM), without a hit: at the highest dose activity change, negative = inhibition, actives largely listed as inhibitors. 410,000 tested, 1.2% active. AID 1159524, 2015. FMDV antiviral cell-based qHTS; calls by dose curve; tested in HEK293T cells; further: read-out not given here; potency means the concentration at half of the fitted maximal effect; nearly all actives have a fitted effect of over 45% in size
HCV inhibitor: qHTS Assay for Inhibitors of Hepatitis C Virus (HCV); Huh7.5.1 HCVcc-Cre infection, luciferase reporter, 44 h; Potency, µM (doses to about 41.8 µM), for inactives: at the top dose activity change, negative = inhibition, most hits filed as inhibitors; 340,000 tested, 3.4% active; AID 651820, 2012; further: potency means the concentration at half of the fitted maximal effect
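Antiviral activity was scored by luciferase reporter output from cells infected with HCVcc-Cre (~0.5 moi) in presence of compound, 44 h infection period, cells seeded 1,000/well 4 h prior.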
Sm TGR block: qHTS Assay for the Inhibitors of Schistosoma Mansoni Peroxiredoxins. Schistosoma mansoni thioredoxin glutathione reductase (TGR), Q962Y6. purified TGR, DTNB reduction, TNB absorbance 405 nm. Potency, µM (highest dose often 114 µM), inactives show top-dose activity change, negative = inhibition, most hits filed as inhibitors. 360,000 tested, 3% active. AID 485364, 2010; further: potency means the concentration at half of the fitted maximal effect; nearly all actives have a fitted effect of over 60% in size
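TGR 20 nM + NADPH 100 uM (dispensed conc.), cpd preinc 15 min RT; start with NADPH (500 uM addition) then DTNB (15 mM addition). Kinetic TNB absorbance, 405 nm filter. Four-parameter Hill fit across titration.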
HCMV antiviral: qHTS Assay for inhibitors of the human cytomegalovirus (HCMV); HFF cells, HCMV-luciferase reporter, 72 h; stronger effect = lower value; activity change, negative = inhibition, % at 57.5 µM; 410,000 tested, 4.5% active; AID 1259415, 2018; in the data active means activity change below about -60%; inconclusive means no clear call, values can overlap the other calls; inactive means above about -39%
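Human foreskin fibroblasts infected with luciferase-reporter HCMV at MOI 1 PFU/cell, compounds at two doses. Luciferase measured 72 h post infection; normalized to buffer-only basal and Salinomycin (10uM) controls.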
VACV mCherry inh: qHTS for Stage-Specific Inhibitors of Vaccinia Orthopoxvirus: mCherry Reporter Primary qHTS; 310,000 tested, 0.63% active; Potency, µM (top dose mostly 36.5 µM), for the others: at the top dose activity change, negative = inhibition, actives largely listed as inhibitors; Vaccinia virus mCherry reporter infection, fluorescence; calls by dose curve; tested in A549 cells; further: potency means the concentration at half of the fitted maximal effect; nearly all actives have a fitted effect of over 35% in size
The depositor's hits bear a star; i = inactive; u = inconclusive; x = no result shown. Unless noted, the call rests on the fitted dose curve; in most records, active means well fitted curve in the direction sought with a large enough effect; inconclusive means small, poorly fitted or top-dose-only effect, or another doubt; inactive means no such curve, though single readings can be large; an effect the other way counts as inactive or inconclusive. On the % scale 0 is the no-effect control and ±100 the full control effect.

SMILES	Vaccinia Venus	FMDV inh	HCV inhibitor	Sm TGR block	HCMV antiviral	VACV mCherry inh
Cc1ccc(-c2nc(CS(=O)(=O)CC(=O)N3CCN(c4ccccc4)CC3)c(C)o2)cc1	-30%	-11%	x	-3%	u	u
COc1ccc(CC(=O)Nc2ccc3nc(Nc4cccc(Cl)c4)cc(C)c3c2)cc1OC	-29%	u	x	-4%	-69*	-25%
O=C(Nc1ccc2c(c1)OCCO2)C1CCN(S(=O)(=O)c2cccc3nsnc23)CC1	-3%	-25%	13%	-2%	-2	-9%
Cc1ccc(C)c2c1cc(C)c1nnc(SCC(=O)NCc3ccc4c(c3)OCO4)n12	-13%	u	-22%	-1%	-25	-10%
Fc1ccc(-c2noc3ncnc(NCC4CCN(Cc5ccc(Cl)cc5)CC4)c23)cc1	-16%	-1%	x	9%	-65*	-21%
Oc1ccc2ccccc2c1C1Nc2cccc3cccc(c23)N1	u	u	-4%	-35%	18	u
CCCCC12CN3CC(C)(CN(C1)C31C(=O)N(C)c3ccc(C)cc31)C2=O (configuration not stated)	x	-17%	23%	-2%	7	x
COc1ccc(S(=O)(=O)N2CCCCC2)cc1NC(=O)CN1C(=O)NC(C)(C2CC2)C1=O (configuration not stated)	5%	-23%	u	-17%	-1	-4%
CCOC(=O)c1cccc(NC(=O)c2c(N)n(C)c(=O)[nH]c2=O)c1	-11%	1%	23%	x	x	-16%
COc1ccc(CNC(=O)C(C)n2nc(C)n3c(cc4occc43)c2=O)cc1 (configuration not stated)	x	-15%	-19%	-29%	-22	x
O=C(/C=C/c1ccccc1)N/C(=C\c1ccco1)C(=O)NCCO	-5%	2%	2%	-28%	29	u
Cc1cccc2c1-c1sc(C(=O)NCCCN3CCN(c4ccccc4F)CC3)cc1CO2	-23%	u	x	0%	-108*	-14%
O=C(NCc1ccco1)c1ccc(COc2ccccc2Cl)cc1	u	-13%	11µM*	u	-28	x
Cc1cc(NCC2CCCO2)n2c(nc3ccccc32)c1C#N (configuration not stated)	15%	u	-24%	8%	-13	5%
CCOC(=O)C1=CC[C@@H](c2ccc([N+](=O)[O-])cc2)N(S(=O)(=O)c2ccc(C)cc2)[C@H]1c1ccccc1	5%	-17%	x	x	-14	27%
Nc1nc(Cl)nc(N(c2ccccc2)c2ccccc2)n1	-16%	-28%	-9%	-8%	21	i
COCCN(C(=O)c1cc(Cl)ccn1)c1c(N)n(Cc2ccccc2)c(=O)[nH]c1=O	-20%	-3%	19%	-17%	-5	-11%
Cc1ccccc1CCNC(=O)c1ccc(Cl)c(S(=O)(=O)N2CC(C)OC(C)C2)c1 (configuration not stated)	u	18µM*	7.9µM*	-26%	-88*	-21%
CCc1ccccc1N1C(=O)CN(Cc2cc(OC)c(OC)c(OC)c2)C1=S	2%	-29%	32µM*	16%	-15	-4%
Cc1cc(C)c(NC(=O)CC(=O)c2ccccc2)c(Cl)c1	2%	-11%	5%	-7%	u	i
O=C(O)C1=C(C(=O)O)C2C=CC1C2	-7%	0%	4%	x	7	i
Cc1ccc(C)c(NS(=O)(=O)c2cc(C(=O)N3CCc4ccccc4C3)ccc2Cl)c1	-16%	-16%	u	9%	-27	-6%
COc1ccc(C(=O)c2ccc(OC)c(Br)c2)cc1Br	-13%	-20%	8%	10µM*	-19	-1%
CCn1c(SCc2nc(-c3cccs3)no2)nnc1-c1c[nH]c2ccccc12	-9%	22µM*	u	6%	u	i
Cc1ccc(NC(=O)Cc2ccc(Cl)c(Cl)c2)cc1S(=O)(=O)N(C)C	-25%	22µM*	u	-7%	-61*	-20%
COc1ccc(-c2noc(-c3ccc(N4CCN(C)CC4)c([N+](=O)[O-])c3)n2)cc1OC	-28%	31%	x	-8%	-105*	-17%
CC(C)CN(CC(C)C)C(=O)C1CCCN(S(=O)(=O)c2ccc3c(c2)oc(=O)n3C)C1 (configuration not stated)	-2%	-36%	x	3%	7	-5%
